The nature of assay [1]: qHTS assay to identify small molecule agonists of the constitutive androstane receptor (CAR) signaling pathway - cell viability counter screen (AID 1224836). Further: nearly all actives have a fitted effect of over 45% in size. Further: potency means the concentration at half of the fitted maximal effect. A digest of the protocol: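 Viability read-out: CellTiter-Fluor fluorescence after 23 h compound exposure at 37 C/5% CO2 in double-stable HepG2-CYP2B6-hCAR cells, with PK11195 present at 0.75 uM final; compounds tested in 15-point titration.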
On the technique in general: Quantitative high-throughput screening tests each substance at several concentrations.

Assay [2] concerns the target Nuclear receptor subfamily 1 group I member 3 (Homo sapiens) (UniProt Q14994). The assay is described as follows: qHTS assay to identify small molecule antagonists of the constitutive androstane receptor (CAR) signaling pathway (AID 1224838). Further: nearly all actives have a fitted effect of over 40% in size. Further: potency means the concentration at half of the fitted maximal effect. The procedure, abridged: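 Compounds were titrated across 15 concentrations onto HepG2 cells double-stably expressing hCAR and a CYP2B6-2.2kb reporter, together with 50 nM CITCO (final). After 24 h at 37 C, luciferase activity was measured by luminescence.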

Assay [3] shares this target. The assay is described as follows: qHTS assay to identify small molecule agonists of the constitutive androstane receptor (CAR) signaling pathway (AID 1224839). Further: nearly all actives have a fitted effect of over 15% in size. A digest of the protocol:
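Luminescence read-out (ONE-Glo, 30 min, room temperature) from double-stable HepG2-CYP2B6-hCAR cells exposed 24 h to 15-point compound series in presence of 0.75 uM PK11195 final.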

The nature of assay [4]: qHTS assay to identify small molecule agonists of the estrogen related receptor signaling pathway with the pleiotropic PPARgamma coactivator (PGC) from Tox21 10K library (AID 1224842). Further: nearly all actives have a fitted effect of over 15% in size. Further: potency means the concentration at half of the fitted maximal effect. The procedure, abridged:
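Luminescence from One-Glo (30 min, room temperature) measured after PGC/ERR cells had 18 h at 37 C with pinned compound (23 nL in DMSO). Cells had been seeded at 2,000 per well and pre-incubated 6 h.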

Assay [5] deals with Thyrotropin receptor (Homo sapiens) (UniProt P16473). Description: qHTS assay to identify small molecule agonists of the thyroid stimulating hormone receptor (TSHR) signaling pathway (AID 1224843; calls by dose curve; further: nearly all actives have a fitted effect of over 45% in size; further: potency means the concentration at half of the fitted maximal effect). The procedure, abridged: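 HEK293 cells stably bearing the thyrotropin receptor were plated at 800 cells/well and challenged with compound (30 min, RT). Accumulated cAMP was quantified via cAMP-d2 competing for cryptate-tagged antibody.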

The nature of assay [6]: qHTS assay to identify small molecule agonists of the hypoxia (HIF-1) signaling pathway - cell viability counter screen (AID 1224844; calls by dose curve; further: nearly all actives have a fitted effect of over 50% in size; further: potency means the concentration at half of the fitted maximal effect). The procedure, abridged: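 Tox21 10K compounds were added to HRE-bla ME-180 cells (0.5% dialyzed FBS) and incubated 17 hrs at 37C; ATP-based CellTiter-Glo luminescence then reported cell viability in the same wells.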
A short description of assay [7]: qHTS assay to identify small molecule agonists of H2AX (AID 1224845; active means well fitted activation curve with a large enough effect in the signal ratio in the repeat runs, not every such curve was filed as active; the % refers to the signal ratio; further: potency means the concentration at half of the fitted maximal effect). The procedure, abridged:
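Phospho-H2AX Ser139 measured by HTRF (ex 320 nm; em 665 and 620 nm) after 24 hr antibody incubation. Compounds, 15 concentrations, 0.76% DMSO, were applied to CHO-K1 cells for 3hr at 37C before lysis.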

Assay [8] can be described thus: qHTS assay to identify small molecule agonists of the estrogen related receptor (ERR) signaling pathway from Tox21 library (AID 1224849; calls by dose curve; further: nearly all actives have a fitted effect of over 15% in size). The note with it: ERR reporter cell line, ONE-Glo luciferase, 18 h. The procedure, abridged: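 Agonist signal is luciferase luminescence from an ERR reporter cell line treated 18 h at 37 C with DMSO-dissolved compounds, read 30 min after ONE-Glo addition at room temperature.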

A short description of assay [9]: qHTS RealTime-Glo MT Cell Viability Assay in HepG2 cells - 24 hour (AID 1224867). Further: nearly all actives have a fitted effect of over 50% in size. Further: potency means the concentration at half of the fitted maximal effect. A digest of the protocol:
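Cell number in HepG2 cultures estimated from NanoLuc luminescence generated by metabolic reduction of a prosubstrate by living cells. The homogeneous, nonlytic format allowed repeated reads at 0, 8, 16, 24, 32 and 40 h of compound exposure.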

The nature of assay [10]: qHTS RealTime-Glo MT Cell Viability Assay in HEK293 cells - 32 hour (AID 1224868). Further: nearly all actives have a fitted effect of over 50% in size. Further: potency means the concentration at half of the fitted maximal effect. A digest of the protocol:
(§1)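 Homogeneous bioluminescent viability format in HEK293 cells (600 cells/well). Following 5 h at 37 C/5% CO2, 23 nL compound was pintooled; the signal was measured repeatedly during 40 h incubation.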

Assay [11] is described as follows: A CellTox Green Cytotoxicity Assay to monitor cytotoxicity in HEK293 cells - 0 hour (AID 1224869). Further: nearly all actives have a fitted effect of over 50% in size. Further: potency means the concentration at half of the fitted maximal effect. A digest of the protocol: (§2)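 Cytotoxicity was tracked continuously in HEK293 cells by a DNA-binding dye excluded from viable cells. Compounds were transferred in DMSO 5 h after seeding; fluorescence was recorded at intervals up to 40 h.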
A short description of assay [12]: qHTS RealTime-Glo MT Cell Viability Assay in HepG2 cells - 40 hour (AID 1224870). Further: nearly all actives have a fitted effect of over 50% in size. The procedure, abridged: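 Real-time viability: cells seeded at 600 per well together with NanoLuc and cell-permeant prosubstrate, compounds added after 5 h incubation. Luminescence tracked at 0, 8, 16, 24, 32 and 40 h of exposure.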
The nature of assay [13]: A CellTox Green Cytotoxicity Assay to monitor cytotoxicity in HEK293 cells - 40 hour (AID 1224871). Further: nearly all actives have a fitted effect of over 45% in size. Further: potency means the concentration at half of the fitted maximal effect. A digest of the protocol:
as §2

A short description of assay [14]: qHTS assay to identify small molecule antagonists of the constitutive androstane receptor (CAR) signaling pathway - cell viability counter screen (AID 1224837). Further: nearly all actives have a fitted effect of over 45% in size. Further: potency means the concentration at half of the fitted maximal effect. The procedure, abridged:
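Multiplexed cytotoxicity read-out for the CAR antagonist screen: double-stable HepG2-CYP2B6-hCAR cells co-treated with 50 nM CITCO (final) and compound over 15 concentrations, incubated 23 hr, then assessed by CellTiter-Fluor fluorescence.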

Assay [15] can be described thus: qHTS assay to identify small molecule antagonists of the estrogen related receptor signaling pathway with the pleiotropic PPARgamma coactivator (PGC) from Tox21 10K library - cell viability counter screen (AID 1224840; active means well fitted cell-killing curve with a large enough effect in the repeat runs, not every such curve was filed as active; further: nearly all actives have a fitted effect of over 40% in size; further: potency means the concentration at half of the fitted maximal effect). A digest of the protocol: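 Step one, plate 2,000 PGC/ERR cells per well; step two, incubate 6 h at 37 C/5% CO2; step three, pin-transfer compounds; step four, incubate 17.5 h; step five, add CellTiter-Fluor and read fluorescence after 30 min.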

The nature of assay [16]: qHTS assay to identify small molecule agonists of the hypoxia (HIF-1) signaling pathway (AID 1224846; active means well fitted activation curve with a large enough effect in the signal ratio in the repeat runs, not every such curve was filed as active; the % refers to the signal ratio). The procedure, abridged: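 Steps: seed ME-180 HRE-bla cells (2,000/well, 0.5% dialyzed FBS); incubate 5 hrs at 37C; pin-transfer compounds or DMSO; incubate 17 hrs; add LiveBLAzer B/G substrate CCF4-AM; measure reporter activation by FRET.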
The nature of assay [17]: qHTS assay to identify small molecule agonists of H2AX - cell viability counter screen (AID 1224847; calls by dose curve; further: nearly all actives have a fitted effect of over 30% in size; further: potency means the concentration at half of the fitted maximal effect). The procedure, abridged:
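CHO-K1 wt, 1000 cells/well, o/n 37C; cpds 15 conc, 3 h 37C, 0.76% DMSO; CellTiter-Glo, 30 min RT, luminescence.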

The nature of assay [18]: qHTS RealTime-Glo MT Cell Viability Assay in HEK293 cells - 16 hour (AID 1224872). Further: nearly all actives have a fitted effect of over 50% in size. Further: potency means the concentration at half of the fitted maximal effect. A digest of the protocol:
as §1

Assay [19] in a line: qHTS assay to identify small molecule antagonists of the estrogen related receptor signaling pathway with the pleiotropic PPARgamma coactivator (PGC) from Tox21 10K library (AID 1224841; call rule not given here; further: potency means the concentration at half of the fitted maximal effect). The procedure, abridged: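 Antagonism in this quantitative HTS is taken from loss of luciferase signal in PGC/ERR cells. Cells (2,000/well) are treated with compounds in DMSO after a 6 h settling period and read by One-Glo luminescence after 18 h.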

Ten compounds from PubChem BioAssay (Tox21) can be followed below.

Where “and” joins values, the source holds several entries; their conditions need not be identical. Identical values can stand only once. Records with an inconclusive call do not appear. Some compounds were tested as several samples or in several runs, with calls that do not always agree. Calls of active or inactive are those of the source. Unless noted, the call rests on the fitted dose curve; in most records, active means well fitted curve in the direction sought with a large enough effect in the repeat runs; inconclusive means weak or mixed curves; inactive means no such curve, though single readings can be large; an effect the other way counts as inactive or inconclusive.
On the % scale 0 is the no-effect control and ±100 the full control effect.

Chain of Thyrotropin receptor (Homo sapiens) (P16473 whole entry, looked up): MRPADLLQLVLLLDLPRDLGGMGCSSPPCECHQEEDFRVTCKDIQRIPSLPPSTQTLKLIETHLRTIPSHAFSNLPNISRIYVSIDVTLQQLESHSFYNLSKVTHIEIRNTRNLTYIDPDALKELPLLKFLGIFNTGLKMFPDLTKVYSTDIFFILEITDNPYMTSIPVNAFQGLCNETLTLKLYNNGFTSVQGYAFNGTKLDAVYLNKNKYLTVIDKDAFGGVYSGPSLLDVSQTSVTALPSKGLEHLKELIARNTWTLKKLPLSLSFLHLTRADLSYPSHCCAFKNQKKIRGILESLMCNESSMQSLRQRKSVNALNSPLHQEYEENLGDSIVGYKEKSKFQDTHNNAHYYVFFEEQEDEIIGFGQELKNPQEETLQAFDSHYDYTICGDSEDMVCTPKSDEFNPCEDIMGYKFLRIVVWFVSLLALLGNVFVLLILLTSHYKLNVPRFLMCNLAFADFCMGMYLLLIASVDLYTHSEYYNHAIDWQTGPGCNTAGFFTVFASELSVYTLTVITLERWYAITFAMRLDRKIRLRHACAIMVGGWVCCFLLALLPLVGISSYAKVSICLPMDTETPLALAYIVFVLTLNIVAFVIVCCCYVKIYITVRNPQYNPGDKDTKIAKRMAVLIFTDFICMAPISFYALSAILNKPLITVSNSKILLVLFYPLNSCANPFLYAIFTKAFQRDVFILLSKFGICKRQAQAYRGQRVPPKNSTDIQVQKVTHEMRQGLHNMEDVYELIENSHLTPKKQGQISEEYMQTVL
Chain of Nuclear receptor subfamily 1 group I member 3 (Homo sapiens) (Q14994 whole entry, looked up): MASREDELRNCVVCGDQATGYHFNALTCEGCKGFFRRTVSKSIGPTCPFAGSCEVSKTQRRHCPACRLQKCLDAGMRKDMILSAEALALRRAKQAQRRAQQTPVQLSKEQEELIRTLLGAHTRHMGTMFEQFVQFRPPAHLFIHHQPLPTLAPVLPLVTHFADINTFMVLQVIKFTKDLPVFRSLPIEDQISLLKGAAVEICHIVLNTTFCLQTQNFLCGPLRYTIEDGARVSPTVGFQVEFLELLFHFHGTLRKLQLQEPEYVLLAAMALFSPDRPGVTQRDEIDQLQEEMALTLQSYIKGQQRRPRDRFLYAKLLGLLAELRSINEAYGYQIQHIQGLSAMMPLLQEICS

For `Oc1c(Cl)cc(Cl)cc1Sc1cc(Cl)cc(Cl)c1O`, the Potency result in [1], in assay [3], in assay [4], in assay [5], in assay [7] and in [9] was “inactive” each time. In addition, in [12], the Potency entry is “inactive”. Further, the Potency in assay [2] was 17.3 µM (active) and 62.1 µM (active); in [6] it was 19.5 µM (active) and 24.5 µM (active) and inactive; in [10] it was 19.5 µM (active) and 15.5 µM (active); in [11] it was “inactive and 27.5 µM (active)”; in [13], 49.1 µM (active) and 43.6 µM (active) and inactive. Further, the activity change, positive = activation in assay [8] (at 42.5 µM (top of the series)) is -52.3% (inactive); in assay [8] (at 92.4 µM (top of the series)), -60.8% (inactive) and -52.2% (inactive) and -57.2% (inactive).

On to `CC(=O)OCCOCCOCCOC(C)=O`, for which the Potency entry in assay [14], in [2], in assay [3], in [15], in [6] and in assay [7] was “inactive” in each case. Also, the Potency result in [16], in [17], in assay [9], in [10] and in assay [13] was “inactive” throughout. Also, the Potency in assay [5] is 6.77 µM (active) and inactive.

For the compound `c1ccc2c(c1)CCCC2C1=NCCN1` (stereo not drawn), the Potency entry in [1], in assay [14], in [15], in assay [5], in [6] and in [7] was “inactive” in each case. The Potency entry in assay [17], in [9], in [10], in assay [11], in assay [12] and in assay [13] was “inactive” each time. Besides, in assay [18], the Potency result is “inactive”.

Turning to `O=C(Nc1ccccc1SSc1ccccc1NC(=O)c1ccccc1)c1ccccc1`, the Potency in [14] is 19.4 µM (active) and 24.3 µM (active); in assay [2], 21.8 µM (active) and 30.6 µM (active); in assay [15], 30.8 µM (active) and 48.6 µM (active); in assay [19], 27.4 µM (active) and 27.3 µM (active); in assay [6], 15.6 µM (active) and 21.9 µM (active); in [7], 18 µM (active). Further, the Potency result in assay [9] was “inactive and 49 µM (active)”. The Potency result in [3], in assay [4], in assay [5] and in assay [11] was “inactive” in each case. Also, the activity change, positive = activation in assay [8] (at 92.4 µM (top of the series)) is -71.7% (inactive) and -62.7% (inactive).

Take `NC12CC3CC(CC(C3)C1)C2`: the Potency result in assay [1], in assay [14], in assay [15], in [6], in assay [7] and in assay [17] was “inactive” in each case. Moreover, the Potency entry in assay [9], in assay [10], in [11], in assay [12] and in [13] was “inactive” each time.

In the case of `CCCCCC(=O)O[C@]1(C(C)=O)CC[C@H]2[C@@H]3CCC4=CC(=O)CC[C@]4(C)[C@H]3CC[C@@]21C`, the Potency in assay [14] is 48.2 µM (active); in assay [15], 54.1 µM (active); in assay [6], 38.6 µM (active); in assay [17] it was 31.6 µM (active); in [10], 24.4 µM (active). Moreover, the Potency entry in assay [2], in [3], in assay [19], in assay [4], in assay [7] and in [9] was “inactive” each time. The Potency entry in assay [11], in assay [12] and in assay [13] was “inactive” each time. Also, the results for the activity change, positive = activation in assay [8] (at 42.5 µM (top of the series)) and in assay [8] (at 92.4 µM (top of the series)) were -35.8% (inactive) and -61% (inactive), respectively.

For the compound `CN(C)c1ccc(C(=C2C=CC(=[N+](C)C)C=C2)c2ccccc2)cc1`, the Potency in assay [1] was 11.9 µM (active) [middle of 4 runs]; in assay [2], 4.73 µM (active) [middle of 4 runs]; in assay [15], 3.44 µM (active) and 6.68 µM (active) and 4.73 µM (active); in assay [6], 11 µM (active) and 5.35 µM (active); in assay [9] it was 11 µM (active) and 8.49 µM (active) and 7.56 µM (active); in assay [10] it was 2.13 µM (active) [middle of 4 runs]. The Potency was 17.4 µM (active) and 9.52 µM (active) and 10.7 µM (active) in [13]; 3.01 µM (active) [middle of 4 runs] in assay [18]. In addition, the Potency entry in assay [3] and in assay [4] was “inactive” throughout. For the same compound, the activity change, positive = activation was -66.6% (inactive) and -76.7% (inactive) and -71.5% (inactive) in assay [8] (at 42.5 µM (top of the series)); -71.3% (inactive) in [8] (at 92.4 µM (top of the series)).

As for `CNC1(C)C2CCC(C2)C1(C)C` (stereo not drawn), the Potency result in assay [14], in assay [2], in assay [3], in [15], in assay [19] and in [4] was “inactive” throughout. For the same compound, the Potency result in assay [5], in [6], in assay [7], in assay [17], in assay [9] and in assay [10] was “inactive” each time. Moreover, the Potency entry in assay [13] and in [18] was “inactive” throughout. The activity change, positive = activation in [8] (at 42.5 µM (top of the series)) was 0.179% (inactive).

Consider `C=CC(=O)OCCCCCCOC(=O)C=C`, for which the Potency entry in [1], in assay [2], in [3], in [19], in [5] and in assay [11] was “inactive” in each case. Also, the Potency result in [12] is “inactive”. The Potency in assay [15] was 48.6 µM (active); in assay [4] it was 21.7 µM (active); in assay [7], 114 µM (active); in assay [9], “inactive and 43.6 µM (active)”; in [10] it was 49 µM (active); in [13] it was 54.9 µM (active). Also, in [8] (at 92.4 µM (top of the series)), the activity change, positive = activation was -0.87% (active) and -57.5% (active).

With `CCOc1ccccc1C(N)=O`, the Potency entry in assay [14], in [2], in [3], in [15], in assay [5] and in [6] was “inactive” each time. The Potency entry in assay [7], in assay [16], in [17], in assay [9], in assay [10] and in assay [12] was “inactive” in each case. For the same compound, the Potency result in [13] and in [18] was “inactive” throughout.
